Screens deposited in PubChem by National Center for Advancing Translational Sciences (NCATS).
L3MBTL1 inh = qHTS Assay for the Inhibitors of L3MBTL1; Lethal(3)malignant brain tumor-like protein 1 (Homo sapiens), Q9Y468; AlphaScreen L3MBTL1–H3K9me1 peptide binding; Potency, µM (doses to about 57.1 µM), most hits filed as inhibitors; actives 0.66% (n = 230,000); note: nearly all actives have a fitted effect of over 60% in size
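First, the protein-peptide complex forms for 30 min at room temperature (L3MBTL1 50 nM, biotinylated H3K9me1 peptide 75 nM). Next, compounds are pin-transferred and incubated 30 min. Finally, AlphaScreen beads are added and read after 30 min.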
GLS inhibitor = qHTS for Inhibitors of Glutaminase (GLS) | GLS enzymatic activity, qHTS titration | actives 0.21% (n = 410,000) | Glutaminase kidney isoform, mitochondrial (Homo sapiens), O94925 | Potency, µM (series often up to 45.5 µM), hits mostly inhibitors
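Enzyme dispensed in phosphate buffer (45 mM, pH 8.2, 0.02% Tween-20), compounds pinned in, then 1 mM L-glutamine solution and the glutamate oxidase–HRP–Amplex Red mix added; fluorescence read immediately and again after 30 min at room temperature.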
BAZ2B block = qHTS Assay for Inhibitors of BAZ2B; Bromodomain adjacent to zinc finger domain protein 2B (Homo sapiens), Q9UIF8; AlphaScreen BAZ2B-H3K14Ac peptide displacement; Potency, µM (highest dose often 114 µM), most hits filed as inhibitors; actives 4.4% (n = 360,000); AID 504333, 2011; note: nearly all actives have a fitted effect of over 60% in size
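BAZ2B (50 nM) with biotin-H3(5-23)K14Ac peptide (50 nM) in PBS pH 7.4, 0.01% Tween-20, preformed 30 min, then compound 30 min at room temperature; top concentration 110uM. AlphaScreen streptavidin donor/nickel chelate acceptor beads (10 ug/mL final), 20 min dark, signal read.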
HP1b chromo inh = HTS for Inhibitors of HP1-beta Chromodomain Interactions with Methylated Histone Tails. Chromobox protein homolog 1 (Homo sapiens), P83916. AlphaScreen HP1-beta / biotin-H3K9me3 peptide binding. Potency, µM (series often up to 114 µM), hits mostly inhibitors. actives 0.56% (n = 390,000). AID 540317, 2011; note: nearly all actives have a fitted effect of over 70% in size
Target sequence (P83916 whole entry, looked up): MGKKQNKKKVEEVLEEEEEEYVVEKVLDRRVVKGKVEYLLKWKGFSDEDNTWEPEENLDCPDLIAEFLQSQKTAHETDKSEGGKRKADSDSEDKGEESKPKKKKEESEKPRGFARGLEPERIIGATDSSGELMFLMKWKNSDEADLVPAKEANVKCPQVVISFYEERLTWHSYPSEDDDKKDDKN
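Compound inhibition of the preformed complex between 50 nM HP1-beta and 50 nM biotinylated H3K9me3 peptide was read by AlphaScreen. Buffer was PBS pH 7.4 with 0.01% Tween-20. Incubations ran 30 min at room temperature, with 10 ug/mL donor/acceptor beads.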
JMJD2A Tudor = qHTS Assay for Inhibitors of JMJD2A-Tudor Domain. actives 4.4% (n = 390,000). AlphaScreen JMJD2A-Tudor / H3K4me3 peptide binding. Potency, µM (series often up to 114 µM), hits mostly inhibitors. AID 504339, 2011. Lysine-specific demethylase 4A (Homo sapiens), O75164; note: nearly all actives have a fitted effect of over 50% in size
G9a inh = qHTS Assay for Inhibitors of Histone Lysine Methyltransferase G9a | Histone-lysine N-methyltransferase EHMT2 (Homo sapiens), Q96KQ7 | AID 504332, 2011 | actives 8.8% (n = 350,000) | G9a H3K9 monomethylation, AlphaScreen, 2 h | Potency, µM (titrated, usually from 102 µM), most hits filed as inhibitors; note: nearly all actives have a fitted effect of over 75% in size
Target sequence (Q96KQ7 913-1193 limits assumed): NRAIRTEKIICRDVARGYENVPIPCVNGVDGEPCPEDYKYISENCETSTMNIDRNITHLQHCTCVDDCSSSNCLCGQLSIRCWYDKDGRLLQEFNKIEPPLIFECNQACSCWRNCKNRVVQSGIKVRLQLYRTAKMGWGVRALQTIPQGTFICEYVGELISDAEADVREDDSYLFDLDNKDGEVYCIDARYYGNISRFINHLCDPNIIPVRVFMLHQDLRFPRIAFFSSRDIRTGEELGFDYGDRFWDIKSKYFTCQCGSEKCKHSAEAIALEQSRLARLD
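Methyltransferase reactions run at room temperature for 2 h (20 nM enzyme, 500 nM biotin-H3K9 peptide, 20 uM SAM) after a 15 min compound preincubation; product detected by AlphaScreen beads and anti-H3K9me1 antibody.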
Of the large screens only hits and unclear results are named; the others gave an inactive call. Most compounds without a hit are left out; they make up all but 10% or so of the library. Calls come from the whole dose curve; as a rule, active = well fitted curve in the direction sought with a large enough effect; inconclusive = small, poorly fitted or top-dose-only effect, or another doubt; inactive = no such curve, though single readings can be large; an effect the other way counts as inactive or inconclusive.

O=C(CSc1nc2c(c(=O)[nH]1)CN(Cc1ccc3c(c1)OCO3)CC2)Nc1ccc(F)c(F)c1	none (no result: L3MBTL1 inh)
COc1ccc(NC(=S)NNC(=O)c2nnn(-c3ccccc3)c2C)cc1	G9a inh 11µM
Cc1ccc(CCNC(=O)c2cn(C)c3ccc(S(=O)(=O)N4CCCCC4)cc3c2=O)cc1	none (no result: L3MBTL1 inh, BAZ2B block)
O=C1NC(c2ccc(Cl)c([N+](=O)[O-])c2)Nc2ccccc21 (stereo not given)	G9a inh inconclusive (no result: L3MBTL1 inh)
NN1C(=O)NC(c2ccccc2)(c2ccccc2)C1=O	JMJD2A Tudor 25µM (no result: L3MBTL1 inh)
COc1ccc(-c2nn(CC(=O)NCc3ccccc3)c3c2cnc2ccc(F)cc23)cc1	none (no result: L3MBTL1 inh)
CCCc1c(C)[nH]c2ccc(C(=O)O)cc2c1=S	GLS inhibitor 7.1µM, BAZ2B block inconclusive, HP1b chromo inh inconclusive (no result: L3MBTL1 inh, G9a inh)
Cc1ccc2[nH]c(=O)c(CN(Cc3nnnn3Cc3ccccc3)C3CCCC3)cc2c1	G9a inh 8.91µM
CN1C(=O)c2c(sc3c2CCCC3)NC1c1ccccc1O (stereo not given)	G9a inh inconclusive (no result: GLS inhibitor, HP1b chromo inh, JMJD2A Tudor)
C/C(=N/OC(=O)c1ccc(C)cc1)c1ccc(N2C(=O)C3CCCCC3C2=O)cc1 (stereo not given)	JMJD2A Tudor 40µM
O=C(c1cnc2n(c1=O)CCS2)N(C1CCCCC1)C1CCCCC1	G9a inh 79µM
CCNC(=S)N(CCc1c(C)[nH]c2ccc(Cl)cc12)Cc1ccco1	G9a inh inconclusive (no result: L3MBTL1 inh, BAZ2B block)
CN(C)S(=O)(=O)c1cccc(NC(=S)NNC(=O)c2cc3ccccc3cc2O)c1	GLS inhibitor inconclusive, BAZ2B block inconclusive, JMJD2A Tudor 40µM, G9a inh inconclusive
COc1ccc(N2C(=O)CSC23C(=O)Nc2ccccc23)cc1OC (stereo not given)	none
COc1ccc(Nc2ncnc3c2nc2n3CCCC2)cc1Cl	none (no result: L3MBTL1 inh)
COc1ccc(-c2cc(C(=O)Nc3ccc(S(=O)(=O)Nc4onc(C)c4C)cc3)c3ccccc3n2)cc1	BAZ2B block inconclusive, JMJD2A Tudor inconclusive, G9a inh 50µM
CCOC(=O)C1CCCN(C(=O)c2ccc3c(=O)n(CCOC)c(=S)[nH]c3c2)C1 (stereo not given)	JMJD2A Tudor inconclusive, G9a inh inconclusive
O=S(=O)(Nc1ncccn1)c1ccc(NC(=S)NCc2ccco2)cc1	G9a inh inconclusive (no result: L3MBTL1 inh)
COc1ccc(OC)c(NC(=O)NC2(C(F)(F)F)Oc3ccccc3O2)c1	G9a inh 7.9µM
NS(=O)(=O)c1ccc(NC(=S)N2CCN(c3cccc(Cl)c3)CC2)cc1	G9a inh 8.91µM
CCOc1ccccc1NC1=C(OC)C(=O)C(Nc2ccccc2OCC)=C(OC)C1=O	HP1b chromo inh 8.91µM, JMJD2A Tudor 7.08µM (no result: L3MBTL1 inh, BAZ2B block, G9a inh)
O=C1CCCC2=C1C1(CCC1)N=C(Nc1nc3ccccc3o1)N2	none (no result: L3MBTL1 inh, GLS inhibitor, BAZ2B block, HP1b chromo inh, G9a inh)
Fc1ccc(-n2ncc3c(Nc4cccc(Cl)c4)ncnc32)cc1	none (no result: L3MBTL1 inh)
CCn1ncc(Br)c1C(=O)Nc1ccccc1OC	JMJD2A Tudor 56µM (no result: L3MBTL1 inh)
COc1ccccc1/C=C/CN1CCSCC1	BAZ2B block 56µM, HP1b chromo inh inconclusive, JMJD2A Tudor 6.3µM, G9a inh 32µM
CCc1ccccc1NC(=O)c1cc(S(=O)(=O)N2CCCC2)cn1C	G9a inh inconclusive (no result: L3MBTL1 inh)
CCc1ccc(NC(=O)c2ccc(F)c(S(=O)(=O)N3CCN(c4cc(C)ccc4C)CC3)c2)cc1	none (no result: L3MBTL1 inh)
CCc1nn(CC(=O)NCCCN(CC(C)C)CC(C)C)c(=O)c2cc3sc(C)cc3n12	none (no result: L3MBTL1 inh)
CC(C)NC(=O)NC(=O)COc1ncnc2sccc12	HP1b chromo inh inconclusive, JMJD2A Tudor inconclusive, G9a inh 50.1µM
CC(C)c1ccc(C(=O)NCCCN(C)C)cc1	G9a inh inconclusive
Cc1cc(N2CCCC2)ccc1NC(=O)CN1C(=O)NC(C)(c2ccccc2)C1=O (stereo not given)	GLS inhibitor inconclusive, BAZ2B block 25µM, JMJD2A Tudor inconclusive (no result: L3MBTL1 inh, G9a inh)
CCOc1ccc(N(CC(=O)Nc2ccc3c(c2)OCO3)S(=O)(=O)c2ccccc2)cc1	none (no result: L3MBTL1 inh)
N[C@@H](C(=O)N[C@@H]1C(=O)N2C(C(=O)O)=C(CSc3cn[nH]n3)CS[C@H]12)c1ccc(O)cc1	GLS inhibitor 6.3µM (no result: L3MBTL1 inh, BAZ2B block, HP1b chromo inh, JMJD2A Tudor, G9a inh)
COC(=O)c1ccc(C2/C(=C(/O)c3ccc(OC)cc3)C(=O)C(=O)N2Cc2ccco2)cc1 (stereo not given)	BAZ2B block inconclusive, JMJD2A Tudor inconclusive, G9a inh 45µM
C[C@@H](C(=O)Nc1ccc2ccccc2c1)[C@H]1C[C@]1(C)[C@H](NC(=O)c1cnccn1)c1ccccc1	BAZ2B block inconclusive
CCN(CC)S(=O)(=O)c1ccc2c(c1)nc(SC(C)C(=O)NCC1CCCO1)n2CC (stereo not given)	G9a inh 79µM (no result: L3MBTL1 inh)
CC(C)c1ccc2oc(-c3cc(NC(=O)c4cccnc4)ccc3Cl)nc2c1	G9a inh inconclusive (no result: L3MBTL1 inh)
CCCCSc1nnc2c(n1)OC(C(=O)c1ccccc1)Nc1ccccc1-2 (stereo not given)	BAZ2B block inconclusive, G9a inh 7.08µM (no result: L3MBTL1 inh, GLS inhibitor, HP1b chromo inh, JMJD2A Tudor)
O=C(O)CSCC(=O)Nc1ccc(S(=O)(=O)N2CCCCC2)cc1	none
N#CC1=C2SCN(C3CCCCC3)CN2C(=O)CC1c1ccc(Br)cc1 (stereo not given)	HP1b chromo inh inconclusive, JMJD2A Tudor 16µM, G9a inh 2.8µM (no result: L3MBTL1 inh, BAZ2B block)
